Source: the supplement of paper PMC10849652
The full data set covers some 8,800 targets. This sample favours those with a hit. About 0.5% of all pairs of compound and target were hits.

Legend:
Assay in all cases: log2 fold change, soluble protein after heating vs DMSO (PISA); higher = thermal stabilisation; K562 lysate, 10 uM; active = over 0.2 and 3.5 SD of the protein, either way, in both replicates (recomputed)
alvocidib = compound: CN1CC[C@H](c2c(O)cc(O)c3c(=O)cc(-c4ccccc4Cl)oc23)[C@H](O)C1 [alvocidib]
Summary of the method: (§1)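 Thermal stability, expressed as log-two fold change relative to solvent controls, is given from duplicates. Crude K562 extract in PBS pH 7.4 with 1 mM MgCl2, at 1 mg/mL protein, was treated with 10 μM compound for 30 min and heated in aliquots for 3 min across 48°C-58°C. After pooling, adjustment to 0.5% NP-40 at 4°C and centrifugation at 21,000xg for 90 min, supernatant protein was measured by TMTpro 16plex LC-MS/MS with channel sums equalised.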

Tubastatin A = compound: CN1CCc2c(c3ccccc3n2Cc2ccc(C(=O)NO)cc2)C1 [Tubastatin A]
Summary of the method: as §1

[1] = compound: CNC(=O)C1=CC=CC=C1NC2=NC(=NC=C2Cl)NC3=C(C=C(C=C3)N4CCOCC4)OC
Summary of the method: as §1

defactinib = compound: CNC(=O)c1ccc(Nc2ncc(C(F)(F)F)c(NCc3nccnc3N(C)S(C)(=O)=O)n2)cc1 [defactinib]
Summary of the method: as §1

[2] = compound: CNc1nc(-c2ccc3c(N)n[nH]c3c2)cc(N2C[C@@H](C(=O)NC3CCCCC3)CC[C@H]2C)n1
Summary of the method: as §1

encorafenib = compound: COC(=O)N[C@@H](C)CNc1nccc(-c2cn(C(C)C)nc2-c2cc(Cl)cc(NS(C)(=O)=O)c2F)n1 [encorafenib]
Summary of the method: as §1

[3] = compound: COC(=O)[C@H](CCSC)NC(=O)C1=C(C=C(C=C1)NC[C@H](CS)N)C2=CC=CC=C2
Summary of the method: as §1

alisertib = compound: COc1cc(Nc2ncc3c(n2)-c2ccc(Cl)cc2C(c2c(F)cccc2OC)=NC3)ccc1C(=O)O [alisertib]
Summary of the method: as §1

[4] = compound: COc1cc2nc(-c3cc(F)ccc3O)nc(N[C@@H]3CNC[C@H]3C(C)(C)O)c2cc1OC
Summary of the method: as §1

gefitinib = compound: COc1cc2ncnc(Nc3ccc(F)c(Cl)c3)c2cc1OCCCN1CCOCC1 [gefitinib]
Summary of the method: as §1

Measured: log2 fold change

DENND6A (UniProt Q8IWF6)
inactive: alvocidib -0.009 | Tubastatin A -0.072 | [1] -0.006 | defactinib 0.007 | [2] 0.103 | encorafenib 0.007 | [3] -0.134 | alisertib 0.059 | [4] -0.024 | gefitinib 0.047

DNA2 (UniProt P51530)
inactive: alvocidib -0.116 | Tubastatin A -0.15 | [1] -0.009 | defactinib -0.039 | [2] -0.035 | encorafenib 0.123 | [3] -0.098 | alisertib -0.007 | gefitinib 0.036

CTNNBL1 (UniProt Q8WYA6)
active: [2] 0.417
inactive: alvocidib 0.027 | Tubastatin A 0.148 | [1] -0.004 | defactinib -0.015 | encorafenib 0.023 | [3] 0.101 | alisertib -0.013 | [4] -0.027 | gefitinib 0.022

DOK1 (UniProt Q99704)
inactive: alvocidib -0.02 | Tubastatin A -0.135 | [1] 0.059 | defactinib 0.059 | [2] -0.005 | encorafenib -0.007 | [3] 0.044 | alisertib 0.082 | [4] 0.071 | gefitinib -0.102

DLD (UniProt P09622)
inactive: alvocidib -0.024 | Tubastatin A 0.041 | [1] 0.03 | defactinib -0.02 | [2] 0.046 | encorafenib -0.014 | [3] -0.13 | alisertib 0 | [4] 0.008 | gefitinib -0.055

DNAH5 (UniProt Q8TE73)
Chain of UniProt Q8TE73 (Q8TE73 whole entry, looked up): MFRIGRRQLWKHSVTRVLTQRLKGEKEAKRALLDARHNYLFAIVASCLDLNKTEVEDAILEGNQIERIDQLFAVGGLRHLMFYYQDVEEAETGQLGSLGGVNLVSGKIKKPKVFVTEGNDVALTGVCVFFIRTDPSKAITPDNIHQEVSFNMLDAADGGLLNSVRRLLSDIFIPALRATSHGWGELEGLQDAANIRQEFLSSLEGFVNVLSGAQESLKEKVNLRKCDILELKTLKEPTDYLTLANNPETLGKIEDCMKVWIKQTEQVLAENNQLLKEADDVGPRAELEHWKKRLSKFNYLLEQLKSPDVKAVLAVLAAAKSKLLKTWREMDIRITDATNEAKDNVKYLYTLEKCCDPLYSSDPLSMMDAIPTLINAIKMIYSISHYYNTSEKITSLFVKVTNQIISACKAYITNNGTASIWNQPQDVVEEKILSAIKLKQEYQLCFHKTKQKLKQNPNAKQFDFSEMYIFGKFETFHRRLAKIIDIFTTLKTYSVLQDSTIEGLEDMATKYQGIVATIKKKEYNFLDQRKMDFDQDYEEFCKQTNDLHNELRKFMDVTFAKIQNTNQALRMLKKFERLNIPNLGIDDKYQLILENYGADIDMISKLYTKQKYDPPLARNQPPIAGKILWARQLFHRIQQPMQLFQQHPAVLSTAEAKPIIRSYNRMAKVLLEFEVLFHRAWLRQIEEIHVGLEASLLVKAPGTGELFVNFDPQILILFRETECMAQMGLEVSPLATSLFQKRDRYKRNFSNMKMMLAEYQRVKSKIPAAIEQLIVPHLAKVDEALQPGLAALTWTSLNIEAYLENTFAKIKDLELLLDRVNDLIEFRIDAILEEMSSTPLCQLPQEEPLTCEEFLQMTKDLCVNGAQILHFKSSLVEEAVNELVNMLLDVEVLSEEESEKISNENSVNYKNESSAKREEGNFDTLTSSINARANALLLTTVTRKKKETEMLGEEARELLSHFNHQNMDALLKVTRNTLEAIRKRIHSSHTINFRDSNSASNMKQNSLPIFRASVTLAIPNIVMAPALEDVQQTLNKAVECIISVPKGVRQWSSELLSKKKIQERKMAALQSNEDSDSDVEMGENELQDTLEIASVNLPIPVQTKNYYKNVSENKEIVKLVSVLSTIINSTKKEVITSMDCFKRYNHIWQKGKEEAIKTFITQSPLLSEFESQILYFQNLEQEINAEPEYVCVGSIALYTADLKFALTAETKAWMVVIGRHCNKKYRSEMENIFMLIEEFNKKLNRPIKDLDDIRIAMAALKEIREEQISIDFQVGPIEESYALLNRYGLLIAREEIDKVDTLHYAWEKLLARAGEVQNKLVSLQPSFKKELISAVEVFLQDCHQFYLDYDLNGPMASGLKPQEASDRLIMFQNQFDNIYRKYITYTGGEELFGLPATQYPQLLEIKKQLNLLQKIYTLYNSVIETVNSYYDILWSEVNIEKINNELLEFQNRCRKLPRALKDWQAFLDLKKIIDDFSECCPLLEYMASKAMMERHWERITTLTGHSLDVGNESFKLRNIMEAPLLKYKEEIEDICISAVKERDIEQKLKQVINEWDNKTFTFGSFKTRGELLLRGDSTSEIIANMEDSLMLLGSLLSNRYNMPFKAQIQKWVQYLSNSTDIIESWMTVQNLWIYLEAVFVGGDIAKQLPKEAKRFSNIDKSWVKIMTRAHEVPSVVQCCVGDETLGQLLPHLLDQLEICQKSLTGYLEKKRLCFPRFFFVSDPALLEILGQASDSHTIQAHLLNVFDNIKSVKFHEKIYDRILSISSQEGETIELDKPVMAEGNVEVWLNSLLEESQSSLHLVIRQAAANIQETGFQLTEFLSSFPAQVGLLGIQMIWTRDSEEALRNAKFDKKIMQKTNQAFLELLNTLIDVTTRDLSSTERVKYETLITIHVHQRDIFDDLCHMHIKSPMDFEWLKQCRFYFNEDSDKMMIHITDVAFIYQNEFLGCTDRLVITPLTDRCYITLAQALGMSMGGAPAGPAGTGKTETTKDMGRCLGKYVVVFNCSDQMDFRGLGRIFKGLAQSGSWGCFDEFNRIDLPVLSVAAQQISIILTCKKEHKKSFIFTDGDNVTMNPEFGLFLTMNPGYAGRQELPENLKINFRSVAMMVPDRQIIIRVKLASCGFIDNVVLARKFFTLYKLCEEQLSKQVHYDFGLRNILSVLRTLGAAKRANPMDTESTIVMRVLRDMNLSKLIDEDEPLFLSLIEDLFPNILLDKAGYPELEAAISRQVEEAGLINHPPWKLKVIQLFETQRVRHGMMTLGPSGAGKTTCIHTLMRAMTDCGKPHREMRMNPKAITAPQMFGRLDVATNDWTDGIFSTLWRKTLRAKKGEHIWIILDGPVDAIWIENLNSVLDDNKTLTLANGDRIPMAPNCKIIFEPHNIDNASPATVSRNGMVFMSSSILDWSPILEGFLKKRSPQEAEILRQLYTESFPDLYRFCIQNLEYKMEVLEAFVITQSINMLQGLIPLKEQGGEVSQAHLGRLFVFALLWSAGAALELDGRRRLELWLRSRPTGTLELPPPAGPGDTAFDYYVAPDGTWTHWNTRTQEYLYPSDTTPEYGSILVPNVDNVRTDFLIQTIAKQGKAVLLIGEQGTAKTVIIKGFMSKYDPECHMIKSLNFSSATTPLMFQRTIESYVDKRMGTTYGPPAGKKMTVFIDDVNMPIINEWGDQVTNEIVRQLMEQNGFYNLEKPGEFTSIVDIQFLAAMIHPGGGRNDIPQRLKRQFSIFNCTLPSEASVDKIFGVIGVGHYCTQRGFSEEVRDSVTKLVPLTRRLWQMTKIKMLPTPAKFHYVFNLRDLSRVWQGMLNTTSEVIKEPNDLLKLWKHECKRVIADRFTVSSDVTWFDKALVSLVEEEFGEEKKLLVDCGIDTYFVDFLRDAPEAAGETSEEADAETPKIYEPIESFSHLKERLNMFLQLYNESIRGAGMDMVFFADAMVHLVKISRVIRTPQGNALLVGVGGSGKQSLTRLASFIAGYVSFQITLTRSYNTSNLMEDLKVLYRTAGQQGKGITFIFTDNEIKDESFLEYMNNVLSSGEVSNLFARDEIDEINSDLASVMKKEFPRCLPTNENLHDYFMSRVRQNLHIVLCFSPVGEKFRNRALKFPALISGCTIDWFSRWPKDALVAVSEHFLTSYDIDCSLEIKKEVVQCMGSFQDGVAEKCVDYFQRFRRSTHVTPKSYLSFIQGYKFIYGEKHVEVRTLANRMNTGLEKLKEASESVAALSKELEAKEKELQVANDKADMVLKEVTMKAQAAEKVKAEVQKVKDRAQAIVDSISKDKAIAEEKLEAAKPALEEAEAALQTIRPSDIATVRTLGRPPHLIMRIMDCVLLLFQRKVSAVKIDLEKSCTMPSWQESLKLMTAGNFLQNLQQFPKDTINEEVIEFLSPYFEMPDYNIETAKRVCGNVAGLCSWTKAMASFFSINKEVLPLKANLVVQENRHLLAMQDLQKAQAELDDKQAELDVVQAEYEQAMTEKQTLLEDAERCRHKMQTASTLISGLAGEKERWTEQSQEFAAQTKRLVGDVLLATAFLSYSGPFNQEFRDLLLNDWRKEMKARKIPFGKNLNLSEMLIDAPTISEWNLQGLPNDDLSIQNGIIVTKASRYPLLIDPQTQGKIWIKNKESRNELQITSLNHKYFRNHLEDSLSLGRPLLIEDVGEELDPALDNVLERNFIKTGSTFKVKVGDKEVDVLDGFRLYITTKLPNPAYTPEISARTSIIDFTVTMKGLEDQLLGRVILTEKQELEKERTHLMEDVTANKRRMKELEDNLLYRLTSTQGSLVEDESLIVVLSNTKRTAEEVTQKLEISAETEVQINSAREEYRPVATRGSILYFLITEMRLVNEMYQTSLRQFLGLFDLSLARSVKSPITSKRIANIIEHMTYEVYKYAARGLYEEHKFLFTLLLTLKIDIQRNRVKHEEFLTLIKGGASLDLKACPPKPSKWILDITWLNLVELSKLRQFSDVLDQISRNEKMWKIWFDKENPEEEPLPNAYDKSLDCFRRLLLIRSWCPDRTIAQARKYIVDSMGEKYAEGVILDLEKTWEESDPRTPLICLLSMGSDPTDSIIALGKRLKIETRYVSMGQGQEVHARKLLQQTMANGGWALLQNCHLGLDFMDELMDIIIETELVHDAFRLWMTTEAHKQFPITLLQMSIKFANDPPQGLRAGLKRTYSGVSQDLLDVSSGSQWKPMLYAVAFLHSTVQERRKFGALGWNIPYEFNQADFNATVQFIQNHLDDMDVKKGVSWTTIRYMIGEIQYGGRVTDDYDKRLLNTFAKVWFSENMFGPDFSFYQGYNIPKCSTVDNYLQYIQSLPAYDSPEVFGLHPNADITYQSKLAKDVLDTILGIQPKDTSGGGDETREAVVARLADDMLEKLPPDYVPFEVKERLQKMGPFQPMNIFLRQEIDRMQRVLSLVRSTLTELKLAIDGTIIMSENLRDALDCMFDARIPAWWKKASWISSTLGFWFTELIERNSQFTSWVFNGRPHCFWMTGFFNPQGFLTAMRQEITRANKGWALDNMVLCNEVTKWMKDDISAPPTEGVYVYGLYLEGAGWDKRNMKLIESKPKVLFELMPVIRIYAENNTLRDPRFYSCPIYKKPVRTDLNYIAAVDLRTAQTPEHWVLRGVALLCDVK
inactive: alvocidib -0.189 | Tubastatin A 0.073 | [1] -0.032 | defactinib -0.014 | [2] -0.051 | alisertib -0.029 | [4] -0.019 | gefitinib 0.052

CNNM2 (UniProt Q9H8M5)
inactive: alvocidib -0.049 | Tubastatin A -0.105 | [1] 0.007 | defactinib 0.065 | [2] -0.01 | encorafenib -0.048 | [3] 0.033 | [4] -0.003

DERA (UniProt Q9Y315)
inactive: alvocidib 0.121 | Tubastatin A 0.018 | [1] 0.033 | defactinib -0.003 | [2] 0.085 | encorafenib -0.005 | [3] -0.053 | alisertib -0.059 | [4] -0.01 | gefitinib 0.087

DPM1 (UniProt O60762)
inactive: alvocidib 0.084 | Tubastatin A 0.055 | [1] -0.005 | defactinib 0.037 | [2] 0.041 | encorafenib 0.01 | [3] 0.083 | alisertib 0.047 | [4] 0.013 | gefitinib -0.041

CHUK (UniProt O15111)
inactive: alvocidib 0.029 | Tubastatin A -0.203 | [1] 0.077 | defactinib 0.089 | [2] -0.039 | encorafenib -0.021 | [3] 0.121 | alisertib 0.018 | [4] 0.052 | gefitinib -0.06

CIC (UniProt I3L2J0)
inactive: alvocidib 0.005 | Tubastatin A -0.03 | [1] 0.072 | defactinib 0.041 | [2] 0.035 | encorafenib -0.002 | [3] 0.052 | alisertib -0.027 | [4] 0.158 | gefitinib -0.098

CNTN4 (UniProt Q8IWV2)
inactive: alvocidib -0.148 | Tubastatin A 0.185 | [1] 0.021 | defactinib -0.104 | encorafenib -0.193 | [3] 0.124 | alisertib -0.074 | [4] 0.03 | gefitinib -0.022

CIP2A (UniProt Q8TCG1)
inactive: alvocidib 0.009 | [1] -0.015 | defactinib 0.003 | [2] -0.074 | encorafenib 0.008 | [3] 0.053 | alisertib -0.004 | [4] -0.014 | gefitinib -0.018
active: Tubastatin A -0.294

DENND1B (UniProt Q6P3S1)
inactive: alvocidib 0.074 | Tubastatin A 0.152 | [1] -0.105 | defactinib 0.099 | [2] 0.023 | alisertib -0.146 | [4] -0.226 | gefitinib -0.102

DHRS3 (UniProt O75911)
inactive: alvocidib -0.013 | Tubastatin A 0.105 | [1] 0.043 | defactinib -0.006 | [2] 0.085 | encorafenib -0.044 | [3] 0.151 | alisertib -0.006 | [4] -0.011 | gefitinib 0.071

CUX1 isoform 3 (UniProt P39880)
inactive: alvocidib -0.03 | Tubastatin A 0.003 | [1] 0.055 | defactinib -0.006 | [2] 0.005 | encorafenib 0 | [3] 0 | alisertib 0.067 | [4] -0.042 | gefitinib 0.014

DBF4 (UniProt Q9UBU7)
inactive: alvocidib -0.118 | Tubastatin A -0.072 | [1] -0.025 | defactinib -0.023 | [2] -0.058 | encorafenib 0.04 | [3] -0.072 | alisertib -0.028 | gefitinib -0.029

DCTN1 (UniProt Q14203)
inactive: alvocidib 0.03 | Tubastatin A -0.048 | [1] 0.009 | defactinib 0.008 | [2] -0.02 | encorafenib 0.008 | [3] 0.119 | alisertib -0.019 | [4] 0.01 | gefitinib -0.002

DONSON (UniProt Q9NYP3)
inactive: alvocidib 0.04 | Tubastatin A -0.079 | [1] 0.069 | [2] 0.005 | alisertib -0.05 | [4] 0.028 | gefitinib 0.075

DAZAP1 (UniProt K7EQ02)
inactive: alisertib 0.071 | gefitinib -0.084

DALRD3 (UniProt Q5D0E6)
inactive: alvocidib -0.016 | [1] -0.026 | defactinib 0.033 | encorafenib 0.054 | [3] -0.391 | [4] -0.004

CYP2S1 isoform 2 (UniProt Q96SQ9)
inactive: Tubastatin A 0.027 | [1] -0.085 | defactinib -0.022 | [2] -0.151 | encorafenib 0.024 | [3] 0 | [4] -0.219

CSNK1D (UniProt P48730)
inactive: alvocidib 0.244 | Tubastatin A -0.085 | defactinib 0.103 | [2] -0.091 | encorafenib 0.041 | [3] 0.013 | alisertib 0 | [4] -0.131 | gefitinib -0.023

CHMP4A (UniProt H0YIN6)
inactive: alvocidib -0.197 | Tubastatin A 0.193 | [2] 0.528 | [4] 0.104

DNM2 isoform 4 (UniProt P50570)
inactive: alvocidib -0.16 | Tubastatin A -0.095 | [1] -0.278 | [2] 0.055 | encorafenib 0.13 | [3] 0.06 | alisertib -0.007 | [4] -0.032 | gefitinib 0.029

CSNK1G3 isoform 4 (UniProt Q9Y6M4)
inactive: [4] 0.53

DLGAP5 isoform 3 (UniProt Q15398)
inactive: alvocidib 0 | [2] -0.051

DHRS13 (UniProt Q6UX07)
inactive: Tubastatin A -0.087 | [1] -0.083 | [2] 0.004 | alisertib -0.211 | [4] -0.138 | gefitinib 0.036

COL6A3 (UniProt P12111)
inactive: alvocidib 0.045 | Tubastatin A 0.017 | [1] -0.126 | [2] 0.13 | alisertib -0.323 | gefitinib 0.164

CLIP1, A0A3B3ITA2
inactive: alvocidib -0.036 | Tubastatin A 0.152 | defactinib -0.077

CSAD isoform 3 (UniProt Q9Y600)
inactive: Tubastatin A 0.082 | [1] -0.044

CRLS1 (UniProt Q9UJA2)
inactive: alvocidib 0.056 | Tubastatin A 0.007 | [1] 0.068 | alisertib 0.076 | [4] -0.017 | gefitinib 0.079

DESI2 (UniProt Q9BSY9)
inactive: alvocidib -0.07 | defactinib 0.016 | encorafenib -0.057 | [3] -0.014

CLASP2 (UniProt O75122)
inactive: alvocidib -0.139 | Tubastatin A -0.066 | defactinib 0.002 | encorafenib 0.058 | [3] -0.071 | alisertib 0.182 | [4] 0.037 | gefitinib -0.047

DPY19L3 (UniProt Q6ZPD9)
inactive: [1] -0.105 | defactinib -0.039 | encorafenib 0 | [3] -0.096 | [4] -0.042

CSNK1A1 (UniProt P48729)
Chain of UniProt P48729 (P48729 whole entry, looked up): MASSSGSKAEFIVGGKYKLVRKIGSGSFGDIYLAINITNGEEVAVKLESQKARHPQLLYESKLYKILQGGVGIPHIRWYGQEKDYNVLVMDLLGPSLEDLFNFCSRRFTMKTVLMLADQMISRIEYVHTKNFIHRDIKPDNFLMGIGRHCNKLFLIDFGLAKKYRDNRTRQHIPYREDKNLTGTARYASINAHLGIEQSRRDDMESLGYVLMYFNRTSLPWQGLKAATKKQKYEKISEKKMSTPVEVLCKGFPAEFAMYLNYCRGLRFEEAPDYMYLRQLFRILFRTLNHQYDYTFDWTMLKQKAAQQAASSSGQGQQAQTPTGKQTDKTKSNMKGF
inactive: alvocidib 0.007 | Tubastatin A -0.105 | defactinib 0.077 | [2] 0.019 | encorafenib 0.081 | [3] -0.005 | [4] 0.049 | gefitinib -0.005

COPS9 (UniProt Q8WXC6)
inactive: Tubastatin A -0.272 | [1] 0.087 | [4] 0.163

CYP4V2 (UniProt Q6ZWL3)
inactive: Tubastatin A -0.1 | [1] -0.007 | [2] 0.045 | [4] -0.066

CLIP1 isoform 2 (UniProt P30622)
inactive: alvocidib 0.029 | Tubastatin A 0.117 | [1] -0.085 | [2] 0.088 | encorafenib -0.012 | [3] -0.015 | alisertib -0.033 | [4] -0.017 | gefitinib -0.005

CSNK2A1, A0A2R8Y4D6
inactive: [4] 0.06

CPLX1 (UniProt O14810)
inactive: Tubastatin A 0.04 | defactinib 0.144 | [2] -0.127 | encorafenib -0.017 | [3] -0.415 | [4] -0.005

DHX32 (UniProt Q7L7V1)
inactive: alvocidib 0.019 | Tubastatin A 0.027 | [1] 0.044 | defactinib -0.043 | encorafenib 0.062 | [3] 0.048 | alisertib 0.017 | gefitinib 0.02

DDR1 isoform 5 (UniProt Q08345)
inactive: alvocidib -0.034 | Tubastatin A 0.052 | [2] 0.147 | encorafenib 0.044 | [3] -0.094 | alisertib 0 | gefitinib 0.046

CHFR (UniProt Q96EP1)
active: defactinib -0.61
inactive: Tubastatin A -0.052 | [1] 0.004 | [2] -0.032 | encorafenib 0.063 | [3] -0.084 | alisertib 0.033 | [4] 0.008 | gefitinib -0.03

CSRP2 (UniProt Q16527)
Chain of UniProt Q16527 (Q16527 whole entry, looked up): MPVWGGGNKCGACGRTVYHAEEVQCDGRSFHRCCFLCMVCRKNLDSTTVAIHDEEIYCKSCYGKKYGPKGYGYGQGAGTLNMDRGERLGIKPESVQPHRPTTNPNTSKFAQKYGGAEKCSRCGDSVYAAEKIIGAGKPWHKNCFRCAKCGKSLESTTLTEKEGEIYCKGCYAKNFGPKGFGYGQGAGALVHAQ
inactive: alvocidib -0.028 | encorafenib -0.046 | [3] -0.056

COL12A1 (UniProt Q99715)
active: [4] 1.32
inactive: [1] 0.095 | defactinib -0.059 | [2] 0.531 | encorafenib 0.003 | [3] -0.092

CNIH4 (UniProt Q9P003)
inactive: Tubastatin A 0.1 | [1] 0.048 | defactinib 0.442 | [2] 0.049 | encorafenib 0.06 | [3] -0.249 | alisertib 0.1 | [4] 0.031 | gefitinib 0.17

CNOT2 (UniProt F8VRS8)
inactive: [1] 0.004

CXCL14 (UniProt O95715)
inactive: defactinib -0.235 | encorafenib -0.034 | [3] 0.066

CSNK1A1 isoform 3 (UniProt P48729)
inactive: Tubastatin A -0.138 | [2] 0.068

CSDE1 isoform 3 (UniProt O75534)
inactive: alvocidib 0.029 | Tubastatin A -0.014 | alisertib -0.011 | [4] 0.28 | gefitinib -0.09

CLASP1 isoform 4 (UniProt Q7Z460)
inactive: [1] 0.046 | defactinib 0.223 | alisertib 0.063 | gefitinib 0.107

CINP isoform 3 (UniProt Q9BW66)
inactive: alvocidib -0.056 | Tubastatin A -0.107 | defactinib -0.056 | [2] 0.028 | encorafenib 0.003 | [3] 0.062 | alisertib 0 | [4] 0.064 | gefitinib -0.24
